Source: PubChem BioAssay
Active and inactive are the calls of the source. Unless noted, how the calls were made is not given here.

How the values were obtained:
[1] = system: Wnt5a (protein binding on small-molecule microarray); test: small molecules binding Wnt5a protein – biophysical, small-molecule microarray, 635/667 nm fluorescence, primary screen (AID 1142); conditions: 635 nm fluorescence, higher = more signal;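 further: fluorescence read at 667 nm with signal to noise per printed feature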
[2] = ATP-based viability of Huh7 replicon cells – cell-based, CellTiter-Glo luminescence, basal, 48 h, cytotoxicity control for HCV replication inhibitor project, primary screen (AID 1143); conditions: higher = more signal, called active from +8 up or from −8 down;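 further: Huh7 hepatoma cells carrying a hepatitis C replication reporter with no stimulus; test concentration not given here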
[3] = Pseudomonas biofilm growth suppression – PAO1 strain, BacTiter-Glo luminescence, LB-PBS, primary screen (AID 1144); conditions: P. aeruginosa PAO1 biofilm, 12 h, higher = more signal
[4] = basal CRE-LacZ reporter activity in PC12 – cell-based, unstimulated, primary screen (AID 1145); conditions: no forskolin, luminescence, 4.5 h, higher = more signal, called active from +8 up or from −8 down
[5] = forskolin-driven CRE-LacZ activity in PC12 – cell-based, CRE-LacZ reporter, forskolin-stimulated, primary screen (AID 1146); conditions: luminescence, 4.5 h, higher = more signal, called active from +8 up or from −8 down;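 further: PC12 cells with 6xCRE LacZ reporter stimulated by forskolin 10 µM; beta-galactosidase reporter signal reflecting CREB driven transcription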
[6] = biological target: Streptavidin (Streptomyces avidinii) (UniProt P22629); test: compounds binding control protein streptavidin – biophysical, small-molecule microarray, 635/667 nm fluorescence, artefact control for SMM compound annotation, primary screen (AID 1147); conditions: higher = more signal;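 further: signal reflects streptavidin binding to arrayed compounds as a control protein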
Streptavidin (Streptomyces avidinii), sequence (P22629 whole entry, looked up): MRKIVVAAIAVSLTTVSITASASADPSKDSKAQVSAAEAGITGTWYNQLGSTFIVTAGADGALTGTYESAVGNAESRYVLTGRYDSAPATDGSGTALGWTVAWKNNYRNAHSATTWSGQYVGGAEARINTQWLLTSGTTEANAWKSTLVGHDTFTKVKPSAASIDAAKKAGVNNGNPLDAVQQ

[7] = probe aInhba binding on compound microarray – biochemical, small-molecule microarray, 635/667 nm fluorescence, primary screen (AID 1148); conditions: higher = more signal;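 further: score merges 667nm spot fluorescence with signal-to-noise for antibody binding to printed compounds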
Torsin-1A (Homo sapiens) [8] = biological target: Torsin-1A (Homo sapiens) (UniProt O14656); test: TOR1A wild-type binding on microarray – cell lysate, small-molecule microarray, lysate, 635/667 nm, primary screen (AID 1149); conditions: COS7 hTOR1A-WT lysate, 635 nm fluorescence, higher = more signal
Torsin-1A (Homo sapiens), sequence (O14656 whole entry, looked up): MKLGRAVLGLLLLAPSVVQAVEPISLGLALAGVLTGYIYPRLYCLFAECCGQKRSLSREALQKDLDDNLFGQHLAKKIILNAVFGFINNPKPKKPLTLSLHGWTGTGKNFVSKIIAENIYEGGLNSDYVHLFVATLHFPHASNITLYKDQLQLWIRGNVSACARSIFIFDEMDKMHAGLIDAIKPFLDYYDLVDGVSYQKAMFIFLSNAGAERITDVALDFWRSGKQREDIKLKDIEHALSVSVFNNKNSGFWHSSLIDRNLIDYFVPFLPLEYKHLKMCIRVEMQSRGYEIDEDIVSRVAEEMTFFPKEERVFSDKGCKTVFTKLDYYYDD

Torsin-1A (Homo sapiens) [9] = biological target: Torsin-1A (Homo sapiens) (UniProt O14656); test: torsin A mutant lysate binding on microarrays – cell lysate, small-molecule microarray, COS7 lysate, 635/667 nm fluorescence, primary screen (AID 1150); conditions: COS7 hTOR1A mutant lysate, 635 nm fluorescence, higher = more signal;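 further: score pools 667 nm emission and signal to noise measuring lysate protein binding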
[10] = system: Sonic hedgehog protein (Shh); test: Sonic hedgehog microarray binding compounds – biochemical, small-molecule microarray, 635/667 nm fluorescence, primary screen (AID 1151); conditions: 635 nm fluorescence, higher = more signal;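 further: Shh protein binding to compounds spotted on small-molecule microarray slides; score combines spot fluorescence intensity with signal-to-noise across triplicate slides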

Compound | composite z-score [1] | z-score [2] | z-score [3] | z-score [4] | z-score [5] | composite z-score [6] | composite z-score [7] | composite z-score (Torsin-1A (Homo sapiens) [8]) | composite z-score (Torsin-1A (Homo sapiens) [9]) | composite z-score [10]
[N-]=[N+]=Nc1ccccc1C[C@]1(C(=O)NCc2ccccc2)COC(c2ccc(OCCCO)cc2)=N1 | 0.607 | -4.89 (inactive) | 0.106 (inactive) | 0.101 (inactive) | -1.31 (inactive) | 1.01 | -0.104 | 0.413 | 0.932 | 0.153
C=C(C(=O)CC[C@H](OC(=O)c1ccccc1-c1ccccc1C(=O)O)c1ccccc1OCCO)C(C)C | 0.121 | -0.594 (inactive) | -0.0112 (inactive) | 3.25 (inactive) | 1.19 (inactive) | -0.344 | 0.0569 | 0.659 | 0.34 | 1.49
COCCCNC(=O)[C@@]1(Sc2ccc(C)cc2)CC(=O)N(Cc2ccccc2Cl)[C@@H]1c1ccc(CO)cc1I | -0.509 | -1.35 (inactive) | 0.241 (inactive) | -0.168 (inactive) | 1.68 (inactive) | -0.768 | -0.128 | -1.03 | -0.213 | -0.519
C=CCN1C(=O)[C@]2(O[C@H](CCO)[C@@H]([Si](C)(C)c3ccc(OC)cc3)[C@@H]2C)c2cc(N3C(=O)COc4ccccc43)ccc21 | 0.01 | -8.07 (active) | 0.518 (inactive) | 27.2 (active) | -3.5 (inactive) | 0.435 | -0.0245 | -0.339 | 0.072 | 1.18
CCOC(=O)C1=CCN(S(=O)(=O)c2ccc(C)cc2)C1c1ccccc1 (stereo not given) | 0.0881 | -3.3 (inactive) | 0.498 (inactive) | -0.284 (inactive) | -1.12 (inactive) | 0.388 | 0.141 | 0.355 | 0.302 | 0.598
COC(=O)C(CC#Cc1ccc2c(c1)[C@]1(C(=O)N2)[C@H](c2ccc(O)cc2)N2[C@H](c3ccccc3)[C@H](c3ccccc3)OC(=O)[C@H]2[C@@H]1C(=O)N1CCCCCCC1)C(=O)OC | 0.851 | -3.72 (inactive) | -1.77 (inactive) | -0.0515 (inactive) | -0.507 (inactive) | 1.26 | 1.36 | 0.78 | 0.592 | 0.777
COc1cc2c(cc1O)C(c1cccs1)N(Cc1sc3ccccc3c1Cl)CC2 (stereo not given) | 0.702 | -2.5 (inactive) | 0.546 (inactive) | -0.141 (inactive) | 0.93 (inactive) | 1.64 | 0.122 | 1.43 | 1.56 | 0.953
CC1CC/C=C\[C@H]2OC34C=CCN(C(C)(C)C)C(=O)[C@H]3N(C(CO)C(C)C)C(=O)[C@@H]4C2C(=O)O1 (stereo not given in full) | 0.0295 | 0.0336 (inactive) | 1.4 (inactive) | -0.354 (inactive) | 0.46 (inactive) | -0.324 | -0.128 | 0.0733 | 0.931 | 0.774
COC(=O)C1N=C(c2ccc(OCCCO)cc2)N(c2ccccc2)O1 (stereo not given) | 0.924 | 0.255 (inactive) | -0.787 (inactive) | 0.353 (inactive) | 0.0512 (inactive) | 0.562 | 0.308 | 0.654 | 0.328 | 0.664
COC(=O)[C@@]1(Cc2ccc(F)cc2)[C@H]2c3cc(C(=O)N(C)C)n(Cc4c(CO)[nH]cc(C)c4=O)c3C[C@H]2CN1C(=O)c1ccccc1 | 0.39 | -0.401 (inactive) | -0.00694 (inactive) | 0.39 (inactive) | 1.15 (inactive) | -0.0278 | 0.0212 | 0.475 | -0.134 | -0.462
[N-]=[N+]=NCc1ccccc1[C@@H]1OC(c2ccc(OCCCO)cc2)=N[C@]1(Cc1ccccc1N=[N+]=[N-])C(=O)N1CCCCC1 | 0.0032 | -1.91 (inactive) | -0.166 (inactive) | -0.753 (inactive) | -0.189 (inactive) | 1.58 | 0.329 | 0.133 | 1.31 | 0.0257
CCC(CC)C(O)C1C=CC2C(=O)N(c3ccccc3)C(=O)C2N1Nc1ccc([N+](=O)[O-])cc1 (stereo not given) | 0.205 | 0.0373 (inactive) | -0.639 (inactive) | -0.62 (inactive) | -0.68 (inactive) | 0.754 | 0.124 | 0.273 | 0.427 | 0.179
COCC(=C=CC[C@@H](O)c1ccc(OCCO)cc1)CCO | 0.0576 | -0.258 (inactive) | -0.934 (inactive) | 0.0986 (inactive) | -0.482 (inactive) | -0.471 | -0.0762 | 0.995 | 0.966 | 1.59
Cc1ccc(C(C)CC(O)C2C=CC3C(=O)N(c4ccccc4)C(=O)C3N2Nc2ccc(C#N)cc2)o1 (stereo not given) | 0.303 | -1.18 (inactive) | -0.194 (inactive) | -0.333 (inactive) | -0.306 (inactive) | 1.1 | 0.027 | 0.279 | 0.443 | 0.218
[N-]=[N+]=NCc1ccccc1C[C@]1(C(=O)N2CCOCC2)COC(c2ccc(OCCCO)cc2)=N1 | 0.0879 | -3.07 (inactive) | -0.983 (inactive) | 1.69 (inactive) | -0.931 (inactive) | 1.6 | 0.0888 | 1.71 | 1.56 | 0.179
COC(=O)C1=CC(CCCO)=CC(C)N(Cc2cccc(OC(F)(F)F)c2)C=C1C(=O)OC (stereo not given) | 0.145 | -1.07 (inactive) | -0.117 (inactive) | -0.168 (inactive) | 0.308 (inactive) | 0.747 | -0.001 | -0.148 | 0.47 | -0.681
COCCOC(=O)N1C(=O)[C@@]2(c3cc(C#Cc4ccc(OC)cc4)ccc31)[C@H](c1ccc(OCCO)cc1)N1[C@H](c3ccccc3)[C@H](c3ccccc3)OC(=O)[C@H]1[C@@H]2C(=O)Nc1nc2ccccc2s1 | 0.144 | -1.1 (inactive) | 0.408 (inactive) | 0.272 (inactive) | -0.175 (inactive) | 1.19 | 0.164 | 0.29 | 0.461 | 0.691
CC(C)C(=C=CC[C@H](O)c1cccc(OCCO)c1)CCO | 0.299 | -1.25 (inactive) | -0.461 (inactive) | 6.6 (inactive) | -0.253 (inactive) | -0.669 | -0.224 | -0.513 | 0.15 | 0.688
Cc1cccc([C@H]2C[C@H]3C(Br)=C[C@@H]2C(=O)[C@]32CO2)c1 | -0.258 | -0.687 (inactive) | 0.185 (inactive) | 0.854 (inactive) | 2.63 (inactive) | -0.221 | -0.239 | 0.397 | -1.21 | -0.198
COCCOC(=O)N1C(=O)[C@@]2(c3cc(C#CCNC(N)=O)ccc31)[C@H](c1ccc(OCCO)cc1)N1[C@H](c3ccccc3)[C@H](c3ccccc3)OC(=O)[C@H]1[C@@H]2C(=O)NC[C@H](O)c1ccccc1 | 0.423 | -0.441 (inactive) | -0.498 (inactive) | -1.56 (inactive) | -0.567 (inactive) | 0.904 | 0.111 | 0.367 | 0.792 | 1.27
O=C(NCC(O)CO)[C@@]1(CCS(=O)(=O)c2ccccc2)COC(c2ccc(OCCCO)cc2)=N1 (stereo not given in full) | 0.556 | -1.2 (inactive) | 0.063 (inactive) | 0.33 (inactive) | 0.0138 (inactive) | 0.985 | 0.228 | 1.13 | 1.91 | -0.504
O=C1c2ccccc2[C@](Cc2ccccc2I)(C(=O)NC2CC2)[C@H](c2ccc(CO)cc2)N1Cc1ccccc1C(F)(F)F | -0.15 | -4.84 (inactive) | -0.0186 (inactive) | 0.764 (inactive) | -0.5 (inactive) | 0.671 | 1.25 | 0.147 | 0.16 | 0.792
COc1ccc([Si](C)(C)[C@H]2[C@H](CCO)O[C@@]3(C(=O)N(Cc4ccccc4)c4ccc(N5CCOC5=O)cc43)[C@@H]2C)cc1 | 0.0771 | -4.87 (inactive) | -0.521 (inactive) | 2.11 (inactive) | -0.726 (inactive) | 1 | 0.0756 | -0.112 | -0.12 | 1.16
CN(C)CCCCNC(=O)[C@H]1C[C@H]2C(=O)N[C@@H](CCCC[N+](C)(C)C)C(=O)N2[C@H]1c1ccc(O)cc1 | 0.0044 | -0.482 (inactive) | 1.04 (inactive) | -1.2 (inactive) | -1.14 (inactive) | -0.202 | -0.179 | 0.278 | 0.97 | 0.719
COCCCNC(=O)[C@@]1(Sc2ccc(C)cc2)CC(=O)N(C(C)C)[C@@H]1c1ccc(CO)cc1I | -0.0469 | -4.86 (inactive) | -0.96 (inactive) | 0.0655 (inactive) | 1.35 (inactive) | -0.671 | -0.0762 | 0.154 | 1.18 | -0.005
COCCOC(=O)N1C(=O)[C@@]2(c3cc(C#CCCO)ccc31)[C@H](C(=O)N1CCCCCCC1)[C@H]1C(=O)O[C@H](c3ccccc3)[C@H](c3ccccc3)N1[C@@H]2c1ccccc1OCCO | 0.985 | -2.07 (inactive) | 0.893 (inactive) | 0.0655 (inactive) | -0.823 (inactive) | 2.6 | 1.3 | 1.22 | 1.62 | 1.68
O=c1cccc(-c2ccco2)o1 | 0.302 | -0.768 (inactive) | 0.329 (inactive) | -0.518 (inactive) | 0.57 (inactive) | 0.721 | 0.0091 | 0.444 | 0.066 | 2.07
COCCCNC(=O)[C@@H]1c2ccccc2C(=O)N(C2Cc3ccccc3C2)[C@H]1c1ccc(CO)cc1 | -0.0499 | 0.646 (inactive) | 0.48 (inactive) | -0.619 (inactive) | -0.67 (inactive) | -0.449 | 0.208 | 0.717 | -0.184 | 0.457
COc1ccc(C(=O)Nc2cccc(CN3C(=O)[C@@]4(O[C@@H](CC(=O)N(CCO)Cc5ccccc5)[C@H]([Si](C)(C)c5ccc(OC)cc5)[C@H]4C)c4ccccc43)c2)cc1 | -0.198 | -4.44 (inactive) | -0.244 (inactive) | 3.3 (inactive) | -0.76 (inactive) | -0.503 | -0.101 | 0.479 | 1.16 | 1.51
